This is an account of results in PubChem BioAssay (EPA / NIEHS).

Common to all, as to settings: mRNA level, 48 h; actives raise or lower the signal
Read-out in assay [1]: Early growth response protein 1 (EGR1) transcription factor, EGR1 (gene 1958)
Put plainly: LTEA_HepaRG_EGR1: Life Technologies and Expression Analysis (LTEA) Assay for Early growth response protein 1 (EGR1) transcription factor using HepaRG (AID 2283490). In a few lines:
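Differentiated HepaRG cells in serum-free induction medium exposed 48 hours, duplicate, to 8 half-log concentrations up to 100 uM in 0.5% DMSO. EGR1 mRNA measured by TaqMan qRT-PCR, normalized to ACTB, GAPDH, POLR2A; bidirectional fit versus DMSO.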

Read-out in assay [2]: Ezrin (EZR), EZR (gene 7430)
Put plainly: LTEA_HepaRG_EZR: Life Technologies and Expression Analysis (LTEA) Assay for Ezrin (EZR) using HepaRG (AID 2283491). In a few lines:
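EZR transcript levels came from Fluidigm qRT-PCR and were normalized to three housekeeping genes after 48 h chemical exposure of HepaRG cells. Dosing used an 8-point half-log series with a 100 uM top concentration in 0.5% DMSO, tested in duplicate; both directions were fitted versus vehicle.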

Read-out in the next assay: CYP3A5 (gene 1577)
Kind of assay: LTEA_HepaRG_CYP3A5: Life Technologies and Expression Analysis (LTEA) Assay for CYP3A5 using HepaRG (AID 2283493). The method in brief: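 mRNA induction or loss of CYP3A5 assessed in HepaRG after 48 h dosing, 100 uM top concentration, duplicate wells; TaqMan qRT-PCR with ACTB, GAPDH, POLR2A normalization; 0.5% DMSO as negative control.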

Read-out in assay [3]: Fatty Acid-Binding Protein 1 (FABP1), FABP1 (gene 2168)
Kind of assay: LTEA_HepaRG_FABP1: Life Technologies and Expression Analysis (LTEA) Assay for Fatty Acid-Binding Protein 1 (FABP1) using HepaRG (AID 2283494). In a few lines:
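Differentiated human HepaRG cells exposed 48 h in serum-free induction medium to eight half-log concentrations up to 100 uM (0.5% DMSO), duplicate. FABP1 mRNA by qRT-PCR, normalised to ACTB, GAPDH, POLR2A; bidirectional fitting against DMSO.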

Read-out in assay [4]: Cytochrome P450 4A22 (Homo sapiens) (UniProt Q5TCH4)
Kind of assay: LTEA_HepaRG_CYP4A22: Life Technologies and Expression Analysis (LTEA) Assay for Cytochrome P450 4A22 (CYP4A22) using HepaRG (AID 2283495). The method in brief:
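HepaRG, 48 h post-plating -> serum-free induction medium; dosed 48 h, duplicate, 8 conc. (100 uM top, half-log), 0.5% DMSO. Readout: CYP4A22 mRNA by qRT-PCR, ACTB/GAPDH/POLR2A normalization; gain/loss fit relative to DMSO.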

Read-out in assay [5]: Cytochrome P450 7A1 (Homo sapiens) (UniProt P22680)
Kind of assay: LTEA_HepaRG_CYP7A1: Life Technologies and Expression Analysis (LTEA) Assay for Cytochrome P450 7A1 (CYP7A1) using HepaRG (AID 2283496). The method in brief:
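Gene expression endpoint in human HepaRG liver cells treated for 48 h with test chemicals (up to 100 uM, 0.5% DMSO). Values come from bidirectional concentration-response fitting versus DMSO.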

Read-out in assay [6]: Glutathione S-Transferase (GSTA2), GSTA2 (gene 2939)
Put plainly: LTEA_HepaRG_GSTA2: Life Technologies and Expression Analysis (LTEA) Assay for Glutathione S-Transferase (GSTA2) using HepaRG (AID 2283497). In a few lines: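 Differentiated human HepaRG cells were exposed in duplicate for 48 h in serum-free induction medium, 8 points from 100 uM top in half-log steps, 0.5% DMSO. GSTA2 mRNA was measured by TaqMan qRT-PCR, normalized to ACTB, GAPDH and POLR2A; bidirectional fit versus DMSO.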

Read-out in assay [7]: Glutamate-cysteine ligase catalytic (GCLC), GCLC (gene 2729)
Kind of assay: LTEA_HepaRG_GCLC: Life Technologies and Expression Analysis (LTEA) Assay for Glutamate-cysteine ligase catalytic (GCLC) using HepaRG (AID 2283498). In a few lines: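 Differentiated HepaRG cells exposed 48 h in serum-free induction medium, eight-point half-log series topping at 100 uM in 0.5% DMSO, duplicates. GCLC mRNA by qRT-PCR normalized to ACTB, GAPDH and POLR2A, fitted bidirectionally versus DMSO.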

Read-out in assay [8]: growth arrest and DNA damage 45 (GADD45G), GADD45G (gene 10912)
Kind of assay: LTEA_HepaRG_GADD45G: Life Technologies and Expression Analysis (LTEA) Assay for growth arrest and DNA damage 45 (GADD45G) using HepaRG (AID 2283499). In a few lines:
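HepaRG, 48 h exposure, top 100 uM, half-log 8-point series, 0.5% DMSO vehicle, duplicates. Readout: GADD45G transcript by qRT-PCR (Fluidigm array), housekeeping-normalised (ACTB/GAPDH/POLR2A). Bidirectional curve fit vs DMSO baseline.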

Read-out in assay [9]: Glutamate-cysteine ligase regulatory (GCLM), GCLM (gene 2730)
Kind of assay: LTEA_HepaRG_GCLM: Life Technologies and Expression Analysis (LTEA) Assay for Glutamate-cysteine ligase regulatory (GCLM) using HepaRG (AID 2283500). The method in brief:
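Human liver HepaRG cultures receive test chemicals for 48 hours at up to 100 uM in 0.5% DMSO. GCLM expression is measured by qRT-PCR and analysed for increases or decreases against vehicle.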

Read-out in assay [10]: Hypoxia-inducible factor 1-alpha (Homo sapiens) (UniProt Q16665)
Kind of assay: LTEA_HepaRG_HIF1A: Life Technologies and Expression Analysis (LTEA) Assay for Hypoxia-inducible factor 1 (HIF1A) Trancription factor using HepaRG (AID 2283503). In a few lines:
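HepaRG, 48 h exposure, 8-pt half-log series from 100 uM, 0.5% DMSO vehicle, duplicates. Readout: HIF1A transcript by qRT-PCR (Fluidigm array), housekeeping-normalised. Bidirectional curve fit vs DMSO baseline.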

Read-out in assay [11]: 3-Hydroxy-3-Methylglutaryl-CoA Synthase 2 (HMGCS2), HMGCS2 (gene 3158)
Put plainly: LTEA_HepaRG_HMGCS2: Life Technologies and Expression Analysis (LTEA) Assay for 3-Hydroxy-3-Methylglutaryl-CoA Synthase 2 (HMGCS2) using HepaRG (AID 2283504). In a few lines: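 qRT-PCR read-out of HMGCS2 transcript, normalised to three housekeeping genes, in HepaRG cells after 48 h chemical exposure. Eight-point curves from 100 uM, half-log dilutions, 0.5% DMSO vehicle; gain or loss fitted relative to DMSO baseline.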

Read-out in another assay: HGF (gene 3082)
Kind of assay: LTEA_HepaRG_HGF: Life Technologies and Expression Analysis (LTEA) Assay for Hepatocyte Growth Facto (HGF) using HepaRG (AID 2283505). In a few lines: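 HepaRG, 48 h dosing, 8-pt half-log series from 100 uM in 0.5% DMSO, duplicates. Readout: TaqMan qRT-PCR of HGF mRNA, housekeeping-normalized; bidirectional curve fit vs DMSO baseline.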

Read-out in assay [12]: Insulin Like Growth Factor 1 (IGF1), IGF1 (gene 3479)
Kind of assay: LTEA_HepaRG_IGF1: Life Technologies and Expression Analysis (LTEA) Assay for Insulin Like Growth Factor 1 (IGF1) using HepaRG (AID 2283506). In a few lines:
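Using human HepaRG liver cells, IGF1 transcript induction or suppression is measured 48 h after dosing across eight concentrations capped at 100 uM. Values derive from bidirectional concentration-response fitting with DMSO as baseline.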

Read-out in assay [13]: Intercellular Adhesion Molecule 1 (ICAM1), ICAM1 (gene 3383)
Kind of assay: LTEA_HepaRG_ICAM1: Life Technologies and Expression Analysis (LTEA) Assay for Intercellular Adhesion Molecule 1 (ICAM1) using HepaRG (AID 2283507). In a few lines: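 HepaRG, 48 h exposure, 8-pt half-log series from 100 uM, 0.5% DMSO vehicle, duplicates. Readout: TaqMan qRT-PCR mRNA, housekeeping-normalized (ACTB/GAPDH/POLR2A). Bidirectional curve fit vs DMSO baseline.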

Read-out in assay [14]: Insulin-like growth factor-binding protein 1 (IGFBP1), IGFBP1 (gene 3484)
Kind of assay: LTEA_HepaRG_IGFBP1: Life Technologies and Expression Analysis (LTEA) Assay for Insulin-like growth factor-binding protein 1 (IGFBP1) using HepaRG (AID 2283508). In a few lines:
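qRT-PCR mRNA read-out (TaqMan, Fluidigm array), normalised to three housekeeping genes; HepaRG cells, 48 h exposure, 8-pt half-log series from 100 uM, 0.5% DMSO vehicle; bidirectional curve fit vs DMSO baseline.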

Read-out in assay [15]: Interleukin 6 (IL6), IL6 (gene 3569)
Kind of assay: LTEA_HepaRG_IL6: Life Technologies and Expression Analysis (LTEA) Assay for Interleukin 6 (IL6) using HepaRG (AID 2283509). In a few lines:
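HepaRG cells exposed in duplicate for 48 h to eight half-log concentrations, top 100 uM, in 0.5% DMSO serum-free induction medium. mRNA measured by qRT-PCR, normalized to ACTB, GAPDH and POLR2A. Bidirectional fit versus DMSO.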

Read-out in assay [16]: Glutathione S-transferase M3 (GSTM3), GSTM3 (gene 2947)
Kind of assay: LTEA_HepaRG_GSTM3: Life Technologies and Expression Analysis (LTEA) Assay for Glutathione S-transferase M3 (GSTM3) using HepaRG (AID 2283501). In a few lines:
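qRT-PCR read-out of GSTM3 transcript, normalized to three housekeeping genes, from human HepaRG cells after 48 h chemical exposure. Eight-point half-log series, top 100 uM, 0.5% DMSO vehicle; gain or loss fitted relative to DMSO baseline.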

Read-out in assay [17]: Heat shock 70 kDa protein 1 (HSPA1A), gene 3303
Kind of assay: LTEA_HepaRG_HSPA1A: Life Technologies and Expression Analysis (LTEA) Assay for Heat shock 70 kDa protein 1 (HSPA1A) using HepaRG (AID 2283502). In a few lines:
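HSPA1A induction in human HepaRG liver cells is measured after 48 h of chemical treatment (100 uM maximum, 0.5% DMSO vehicle). Expression comes from qRT-PCR normalized to endogenous controls.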

Read-out in assay [18]: Cytochrome P450 3A7 (Homo sapiens) (UniProt P24462)
Put plainly: LTEA_HepaRG_CYP3A7: Life Technologies and Expression Analysis (LTEA) Assay for CYP3A7 using HepaRG (AID 2283492). The method in brief: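 CYP3A7 transcript levels were read by TaqMan qRT-PCR on Fluidigm arrays after 48 h chemical exposure of human HepaRG cells, with housekeeping-gene normalisation. Eight half-log concentrations up to 100 uM in 0.5% DMSO were tested in duplicate.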

Calls of active or inactive are those of the source. How the source made its calls: active means hit-call score of the fitted dose curve at least 0.9, where 1 is the maximum; inactive means score below 0.9.

Hypoxia-inducible factor 1-alpha (Homo sapiens), sequence (Q16665 whole entry, looked up): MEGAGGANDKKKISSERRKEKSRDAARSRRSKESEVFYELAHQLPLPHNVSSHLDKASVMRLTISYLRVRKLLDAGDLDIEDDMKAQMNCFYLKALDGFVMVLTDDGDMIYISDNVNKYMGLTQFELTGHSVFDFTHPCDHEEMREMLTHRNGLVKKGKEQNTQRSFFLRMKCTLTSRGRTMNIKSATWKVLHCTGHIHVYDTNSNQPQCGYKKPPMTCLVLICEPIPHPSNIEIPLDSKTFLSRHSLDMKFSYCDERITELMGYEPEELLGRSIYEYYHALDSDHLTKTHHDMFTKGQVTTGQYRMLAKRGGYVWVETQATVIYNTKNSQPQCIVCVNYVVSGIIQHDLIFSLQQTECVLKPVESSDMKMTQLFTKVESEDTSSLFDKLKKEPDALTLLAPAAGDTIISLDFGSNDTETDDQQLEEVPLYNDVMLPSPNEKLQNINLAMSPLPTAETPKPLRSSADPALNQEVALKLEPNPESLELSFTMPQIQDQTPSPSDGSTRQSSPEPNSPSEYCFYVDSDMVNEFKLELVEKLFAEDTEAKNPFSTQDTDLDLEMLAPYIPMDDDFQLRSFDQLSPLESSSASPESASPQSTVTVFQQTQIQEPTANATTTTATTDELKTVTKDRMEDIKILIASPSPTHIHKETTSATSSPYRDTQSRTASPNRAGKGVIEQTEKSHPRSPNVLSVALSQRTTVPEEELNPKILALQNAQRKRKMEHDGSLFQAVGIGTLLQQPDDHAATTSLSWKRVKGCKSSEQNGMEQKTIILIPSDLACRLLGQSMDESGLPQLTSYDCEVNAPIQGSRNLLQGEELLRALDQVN
Cytochrome P450 3A7 (Homo sapiens), sequence (P24462 whole entry, looked up): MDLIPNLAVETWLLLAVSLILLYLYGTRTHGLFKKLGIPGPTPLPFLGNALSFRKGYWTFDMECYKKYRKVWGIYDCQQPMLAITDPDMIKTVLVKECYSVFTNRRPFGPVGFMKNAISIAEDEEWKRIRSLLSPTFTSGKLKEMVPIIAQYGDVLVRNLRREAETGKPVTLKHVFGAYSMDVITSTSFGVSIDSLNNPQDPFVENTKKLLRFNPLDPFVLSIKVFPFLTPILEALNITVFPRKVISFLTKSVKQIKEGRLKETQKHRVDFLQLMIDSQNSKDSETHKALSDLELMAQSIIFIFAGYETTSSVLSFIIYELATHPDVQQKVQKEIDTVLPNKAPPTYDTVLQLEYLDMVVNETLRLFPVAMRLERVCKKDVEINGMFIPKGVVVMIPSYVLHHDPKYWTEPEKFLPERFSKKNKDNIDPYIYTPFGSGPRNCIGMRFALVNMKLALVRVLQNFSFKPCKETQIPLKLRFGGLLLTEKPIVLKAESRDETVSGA

The term AC50 denotes the concentration at which the activity in the assay is half-maximal. Regarding `Nc1nc(=S)c2[nH]cnc2[nH]1`, the AC50 in assay [1] was 7.2 µM (active); in [2], 0.586 µM (active); in [3] it was 9.73 µM (active); in assay [4] it was 7.06 µM (active); in [5], 10.2 µM (active); in assay [6], 7.68 µM (active). Besides, the AC50 in assay [7] is 15.3 µM (active); in assay [11] it was 7.48 µM (active); in [12], 20.5 µM (active); in assay [15], 14.8 µM (active). Also, the result (with CYP3A5 (gene 1577); in [8]; in [9]; in assay [10]; in the assay with HGF (gene 3082); in assay [13]) was inactive. Also, the outcome in [14] was inactive.

As to `CC(C)NCC(O)c1ccc(O)c(O)c1` (centres undefined), the compound was called inactive in assay [1], in assay [4], in assay [7], in assay [8], in assay [12] and in assay [13]. Also, the compound was classed as inactive in [14] and in assay [15]. For the same compound, the AC50 in [2] is 1.8 µM (active); with CYP3A5 (gene 1577) it was 0.153 µM (active); in assay [3], 0.479 µM (active); in [5], 0.212 µM (active); in assay [6], 0.222 µM (active); in assay [16], 0.273 µM (active). Further, the AC50 was 0.116 µM (active) in assay [17], 0.173 µM (active) in [11] and 0.166 µM (active) with HGF (gene 3082).

With `Oc1ccc(O)cc1`, the compound was called inactive (in [1]; in assay [2]; in assay [18]; with CYP3A5 (gene 1577); in assay [4]; in assay [5]). In addition, the compound was classed as inactive in assay [6], in assay [7], in assay [8], in assay [16], in assay [17] and in assay [11]. In addition, the result (with HGF (gene 3082); in assay [12]; in assay [13]; in [14]; in assay [15]) was inactive.

Turning to `C#CC(O)C(CC)CCCC` (centres undefined), the result (in assay [1]; in assay [2]; in [18]; with CYP3A5 (gene 1577); in assay [4]; in assay [5]) was inactive. Also, the compound was called inactive in [6], in assay [7], in assay [8], in [16], in assay [17] and in assay [10]. Besides, the compound was classed as inactive (in assay [11]; with HGF (gene 3082); in assay [12]; in [13]; in assay [14]; in assay [15]).
